Results with a measured potency or affinity are listed apart. Results filed as inconclusive are left out. Unmarked numbers belong to inactive results.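 The calls were made as follows: active = signal loss from cell killing with fitted potency at or below twice the top valid dose; inconclusive = flat drop of 30 to 70%, or unreliable curve fit; inactive = opposite direction, flat within 30%, or weaker potency.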

This test in a line: viability loss in A549 lung cancer cells – cell-based, cherry-picks, 26 µM top dose, cytotoxicity control, dose response (AID 1053119).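 Also: 0% = neutral control wells and -100% = 10 µM mitoxantrone wells.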 The following applies: CellTiter-Glo ATP luminescence, 72 h; series mostly up to 26 µM; activity change, negative = cytotoxicity: at the top concentration. (In general: In ATP-based viability assays light output follows the ATP content of the culture.)
Take `C[C@H](CO)N1C[C@H](C)[C@@H](CN(C)Cc2ccccc2)Oc2ncc(-c3ccccc3)cc2C1=O`: the “activity change, negative = cytotoxicity” value was 1.15%.
On to `CO[C@@H]1CN(C)C(=O)c2ccc(NC(=O)c3ccc(-c4ccccc4)cc3)cc2OC[C@@H](C)NC[C@@H]1C`, for which the “activity change, negative = cytotoxicity” value is -9.52%.
Then `O=S(=O)(c1ccccc1F)N1CC[C@@H]2[C@H]1c1cc(-c3cccc(F)c3)ccc1N[C@@H]2CO`, with -2.99%; and `CCOC(=O)c1cnc(SCc2nc(N)nc(Nc3ccc(OC)cc3)n2)nc1N`, with -4.98%.
For `Cc1cc(C)c(S(=O)(=O)Nn2cnnc2)c(C)c1` the value was -12.4%.
Then `Cc1ccccc1S(=O)(=O)N1CC[C@H]2[C@H](CO)Nc3ccc(-c4ccc(C#N)cc4)cc3[C@H]21`, with -6.96%; and `O=C(Nc1ccccc1F)N1C[C@H]2[C@@H](c3ccccc31)[C@@H](CO)N2C(=O)C1CC1`, with -9.56%.
Regarding `CC(C)(C)[S@@](=O)N1Cc2cc(C(=O)NCc3ccccc3F)nc(-c3cccc(-c4cncnc4)c3)c2[C@H]1CCO`, the “activity change, negative = cytotoxicity” value is -12.2%.
Regarding `COC(=O)C[C@@H]1CC[C@@H]2[C@@H](COc3ccc(NC(=O)Cc4cccs4)cc3C(=O)N2C)O1`, the “activity change, negative = cytotoxicity” value is 6.73%.
For `CCCc1cc(C(=O)OC)c(NC(=O)CCC(=O)O)s1` the value was -7.87%.
Then `CCOc1ccccc1NC(=O)c1c(NC(=O)CCC(=O)O)sc2c1CCCCC2`, with -16.4%; and `N#Cc1ccc(-c2ccc3c(c2)[C@@H]2[C@@H](CCN2S(=O)(=O)c2ccccc2F)[C@H](CO)N3)cc1`, with -1.48%.
For `CC(C)Cc1nnc(NC(=O)CSc2nc(N)cc(=O)[nH]2)s1` the value was -9.89%.
On to `Cc1ccc(Nc2nnc(SCc3ccccc3)s2)cc1`, for which the “activity change, negative = cytotoxicity” value was -8.6%.
For `O=C(CC1Nc2ccccc2NC1=O)Nc1ccc2c(c1)OCO2` (configuration not stated) the value was -10.1%; for `C[C@@H]1CN([C@@H](C)CO)C(=O)c2cc(-c3ccncc3)cnc2O[C@@H]1CN(C)C(=O)Cc1cccnc1`, 3.71%.
For `Cc1cc(C)n2ncc(C(=O)NCc3ccc(Cl)cc3)c2n1` the value was -3.99%; for `COC(=O)C[C@H]1CC[C@H]2[C@H](COc3ccc(NC(=O)Cc4cccs4)cc3C(=O)N2C)O1`, -7.75%.
For `C[C@@H]1CN([C@@H](C)CO)C(=O)c2cc(-c3ccccc3)cnc2O[C@H]1CN(C)C(=O)c1cccc(F)c1` the value was -3.62%; for `COCC(=O)Nc1ccc2c(c1)C(=O)N(C)[C@@H]1CC[C@H](CC(=O)NCc3ccccc3Cl)O[C@@H]1CO2`, -3.35%; for `COC(=O)C[C@H]1CC[C@@H]2[C@H](COc3ccc(NC(=O)Cc4cccs4)cc3C(=O)N2C)O1`, 2.92% [at 23.5 µM].
On to `Cn1cnc(S(=O)(=O)N2CCN(c3ccccc3)CC2)c1`, for which the “activity change, negative = cytotoxicity” value is -0.126%.
Turning to `O=C(Nc1ccccc1F)N1C[C@H]2[C@@H](c3ccccc31)[C@H](CO)N2C(=O)C1CC1`, the “activity change, negative = cytotoxicity” value is 1.68%.
Then `C[C@H](O)C#Cc1ccc2c(c1)O[C@@H](CN(C)C)[C@H](C)CN([C@@H](C)CO)S2(=O)=O`, with -2.13%; and `COc1cccc(-c2ccc3c(c2)[C@H]2[C@H](CCN2S(=O)(=O)c2cccc(OC)c2)[C@@H](CO)N3)c1`, with -4.15%; and `C[C@H](O)C#Cc1ccc2c(c1)O[C@H](CN(C)C)[C@H](C)CN([C@@H](C)CO)S2(=O)=O`, with 1.47%.
Then `C[C@H]1CN([C@@H](C)CO)C(=O)c2cc(NC(=O)CCCN(C)C)ccc2O[C@H]1CN(C)Cc1ccc(-c2ccccc2)cc1`, with 6.67%; and `C[C@@H]1CN([C@H](C)CO)C(=O)c2cc(NC(=O)C3CCCCC3)ccc2O[C@@H]1CN(C)Cc1ccc(-c2ccccc2)cc1`, with -12.1%; and `COc1ccc([N+](=O)[O-])cc1NS(=O)(=O)c1ccc(C(=O)N2CCCC2)cc1`, with -5.09%.
For `CC(C)CNC(=O)c1coc(=O)c(Br)c1` the value was -7.45%; for `C[C@H]1CN([C@@H](C)CO)C(=O)c2cc(-c3ccccc3)cnc2O[C@H]1CN(C)Cc1ccccc1`, -3.41%; for `CN1c2ccc(-c3ccccc3)cc2[C@@H]2[C@@H](CCN2C(=O)CN2CCOCC2)[C@H]1CO`, -3.89% [at 23.5 µM].
On to `C[C@H]1CN([C@@H](C)CO)C(=O)c2cc(NC(=O)CCCN(C)C)ccc2O[C@@H]1CN(C)Cc1ccc(-c2ccccc2)cc1`, for which the “activity change, negative = cytotoxicity” value is -0.529%.
Consider `Nc1nc(-c2cc3c(cc2Cl)OCCO3)cs1`, for which the “activity change, negative = cytotoxicity” value was -2.27%.
For `CCC(C)(C)NC(=O)C(OC(=O)c1ccco1)c1ccccc1OC` (configuration not stated) the value was -3.54%.
Then `CC(NC(=O)CSc1ccc(S(=O)(=O)N2CCOCC2)cn1)c1ccc(Cl)cc1Cl` (configuration not stated), with 12.1%; and `COC(=O)c1c(NC(=O)CN2CCN(c3ccccc3Cl)CC2)sc(C)c1C`, with -11.6%.

(Values after PubChem BioAssay AID1053119 (Broad Institute, 2014).)
